From PubChem BioAssay
The entries come from a sample that favours hits as a whole.
CHX counter = Cycloheximide Counterscreen for Small Molecule Inhibitors of Shiga Toxin. 12% of 300,000 active. AID 2314, 2010. max response, %. cell reporter, cycloheximide protein synthesis inhibition counterscreen; in the data active = max response mostly above about 13%, no sharp cut-off; inactive = mostly below about 14%; note: read at 38.3 µM for the half of the compounds with a filed dose; 0% is about no effect
Sm TGR block = qHTS Assay for the Inhibitors of Schistosoma Mansoni Peroxiredoxins. purified TGR, DTNB reduction, TNB absorbance 405 nm. Potency, µM (highest dose often 114 µM), for inactives: at the top dose activity change, negative = inhibition, usual class: inhibitors. 3% of 360,000 active; note: potency is the fitted concentration of half-maximal effect; % is set by controls: 0 for no effect and ±100 for the full control effect; nearly all actives have a fitted effect of over 60% in size
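Kinetic colorimetric format: TGR-catalysed, NADPH-driven DTNB reduction monitored via TNB absorbance. Enzyme dispensed at 20 nM; compound exposure 15 min at room temperature before reaction start.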
LmPK inh = qHTS Assay for Inhibitors of Leishmania Mexicana Pyruvate Kinase (LmPK). Q27686. purified LmPK, Kinase-Glo ATP luminescence, 1 h. Potency, µM (doses to about 57.5 µM), for inactives: at the top dose activity change, negative = inhibition, hits mostly inhibitors. 0.37% of 290,000 active; note: potency is the fitted concentration of half-maximal effect; % is set by controls: 0 for no effect and ±100 for the full control effect
Target sequence (Q27686 whole entry, looked up): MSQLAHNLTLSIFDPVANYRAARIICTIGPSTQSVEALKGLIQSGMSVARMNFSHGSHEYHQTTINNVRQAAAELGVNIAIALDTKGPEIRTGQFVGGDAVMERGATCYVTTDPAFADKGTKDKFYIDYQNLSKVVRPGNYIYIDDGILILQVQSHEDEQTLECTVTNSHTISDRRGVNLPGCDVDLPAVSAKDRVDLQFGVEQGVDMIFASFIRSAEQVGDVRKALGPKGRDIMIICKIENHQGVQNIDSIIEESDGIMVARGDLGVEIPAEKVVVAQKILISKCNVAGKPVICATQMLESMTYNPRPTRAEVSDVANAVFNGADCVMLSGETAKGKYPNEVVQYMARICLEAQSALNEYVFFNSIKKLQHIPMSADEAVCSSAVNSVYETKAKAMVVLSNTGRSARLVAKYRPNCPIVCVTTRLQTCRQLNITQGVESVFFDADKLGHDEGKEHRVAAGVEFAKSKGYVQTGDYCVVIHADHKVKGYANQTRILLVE
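Pyruvate kinase activity monitored as ATP production (luciferase luminescence). Conditions: 0.1 nM enzyme, 0.5 mM PEP, 0.1 mM ADP, 1 h, RT; normalized against uninhibited and no-enzyme wells.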
Tb PYK inh = qHTS of Trypanosoma Brucei Inhibitors | pyruvate kinase (Trypanosoma brucei), Q57TT1 | TbPYK enzyme, Kinase-Glo Plus ATP luminescence, 45 min | Potency, µM (doses to about 76.8 µM), without a hit: at the top dose activity, negative = inhibition, usual class: inhibitors | 0.12% of 410,000 active | AID 624173, 2012; note: potency is the fitted concentration of half-maximal effect; % is set by controls: 0 for no effect and ±100 for the full control effect; nearly all actives have a fitted effect of over 50% in size
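Assay buffer: 50 mM TEA pH 7.2, 100 mM KCl, 10 mM MgCl2, 0.05% BSA, 0.01% Tween-20. Pyruvate kinase from T. brucei plus substrate met compound, then ADP (130 uM final). Luminescence was read post 45 min RT.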
Giardia FBPA inh = qHTS Assay for Inhibitors of Fructose-1,6-bisphosphate Aldolase from Giardia Lamblia; A8B2U2; purified Giardia FBPA; Potency, µM (highest dose often 59.6 µM), inactives show at the highest dose activity, negative = inhibition, actives largely listed as inhibitors; 0.71% of 290,000 active; note: potency is the fitted concentration of half-maximal effect; % is set by controls: 0 for no effect and ±100 for the full control effect; nearly all actives have a fitted effect of over 55% in size
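40 nM FBPA preincubated 10 min at RT with compound (up to 57.5 uM final), then substrate plus GAPDH/TPI/NAD/arsenate coupling and diaphorase/resazurin added. Fluorescence read after 20 min at RT, 525/598 nm.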
Shiga inhibitor = A qHTS for Small Molecule Inhibitors of Shiga Toxin; Vero cells, Shiga toxin protein synthesis inhibition reporter; inhibition, % at 38.7 µM; 9.2% of 290,000 active; in the data active = inhibition mostly above about 28%, no sharp cut-off; inactive = mostly below about 43%; note: 0% is about no effect
An asterisk follows results filed as active; [ ] = dose if it differs, or a comment. Unless noted, calls come from the whole dose curve; as a rule, active = well fitted curve in the direction sought with a large enough effect; inconclusive = small, poorly fitted or top-dose-only effect, or another doubt; inactive = no such curve, though single readings can be large; an effect the other way counts as inactive or inconclusive.

How did COc1ccc(OC)c(C(=O)CN2C(=O)N(c3ccc(C)cc3)S(=O)(=O)c3ccccc32)c1 do in these assays?
Sm TGR block: 7%; Tb PYK inh: -6%

Results for FC(F)(F)c1ccccc1-c1cc(N2CCNCC2)ncn1 ?
Giardia FBPA inh: -5%

What do the screens show for `CC1CC(C)CN(C(=O)CN2C(=O)NC(c3ccccc3)(c3ccccc3)C2=O)C1` (configuration not stated)?
Sm TGR block: -1%; Tb PYK inh: 2%

What do the screens show for `CC(=O)c1cnc2nc(SCc3ccc(C)cc3)nn2c1C`?
CHX counter: -2; Sm TGR block: 0%; LmPK inh: -2%; Tb PYK inh: -2%; Giardia FBPA inh: 12%

Results for CCc1ccc(NC(=O)C2CCCN(S(=O)(=O)c3cccs3)C2)cc1 (configuration not stated) ?
CHX counter: 21*; Sm TGR block: -11%; LmPK inh: 1%; Tb PYK inh: -18%; Giardia FBPA inh: -8%; Shiga inhibitor: 30

What do the screens show for `O=C(O)c1ccc(Nc2nc3ccccc3n3cnnc23)cc1`?
Sm TGR block: 8%; Tb PYK inh: -5%

How did S=c1[nH]nc(COc2ccccc2)n1/N=C/C=C/c1ccco1 do in these assays?
CHX counter: -1; Sm TGR block: 13µM*; LmPK inh: 1%; Tb PYK inh: inconclusive; Giardia FBPA inh: inconclusive; Shiga inhibitor: -4

What do the screens show for `O=C(O)COc1ccc(/C=C/C(=O)c2ccc(C3CCCCC3)cc2)cc1`?
CHX counter: 26*; Sm TGR block: 3%; LmPK inh: 1%; Tb PYK inh: 3%; Giardia FBPA inh: 7%; Shiga inhibitor: 49

Results for O=C(Oc1ccc(Nc2ncnc3ccccc23)cc1)c1cccnc1 ?
CHX counter: -3; Sm TGR block: 9%; LmPK inh: 0%; Tb PYK inh: 2%; Giardia FBPA inh: -12%; Shiga inhibitor: 37

What do the screens show for `C[C@@H]1C(=O)O[C@H]2[C@H](O)[C@@]34[C@H]5CC(C(C)(C)C)[C@]36[C@H](OC(=O)[C@H]6O)O[C@]4(C(=O)O5)[C@@]12O` (some centres not stated)?
CHX counter: 11; Giardia FBPA inh: 4%; Shiga inhibitor: -13

What do the screens show for `C(=C\c1ccccc1)/C=N/Nc1nc2ccccc2[nH]1`?
CHX counter: 27*; Sm TGR block: -7%; LmPK inh: -12%; Tb PYK inh: 3%; Giardia FBPA inh: 8%; Shiga inhibitor: 89*

Results for Cc1ccc(S(=O)(=O)CC(=O)Nc2nc3ccccc3s2)cc1 ?
CHX counter: -2; Sm TGR block: -1%; LmPK inh: 1%; Tb PYK inh: 6%; Giardia FBPA inh: 9%; Shiga inhibitor: 2

How did C/C=C\C=C/C(=O)Nc1cccc(C2=NOC3(C2)C[C@@H](C(N)=O)N(C(=O)CCCCC)C3)c1 (some centres not stated) do in these assays?
CHX counter: -2; Sm TGR block: 2.5µM*; LmPK inh: 3%; Tb PYK inh: inconclusive; Giardia FBPA inh: -9%; Shiga inhibitor: -2

What do the screens show for `COC(=O)c1ccc(-n2c(C)cc(C(=O)CSc3cccc[n+]3[O-])c2C)cc1`?
CHX counter: 5; Sm TGR block: 1%; LmPK inh: -13%; Tb PYK inh: -4%; Giardia FBPA inh: 0%; Shiga inhibitor: -23

Results for O=C(NCc1ccco1)C12CC3CC(C1)CC(C(=O)NCc1ccco1)(C3)C2 ?
CHX counter: -4; Sm TGR block: 40µM*; LmPK inh: 0%; Tb PYK inh: -5%; Giardia FBPA inh: 1%; Shiga inhibitor: -12

What do the screens show for `O=C(N/N=C/c1ccc([N+](=O)[O-])o1)c1sc2ccccc2c1Cl`?
CHX counter: -2; Sm TGR block: -16%; LmPK inh: 5%; Tb PYK inh: -1%; Giardia FBPA inh: -8%; Shiga inhibitor: 4

What do the screens show for `Cn1nnnc1SCCCNCc1cc(Cl)ccc1OCc1ccccc1`?
Sm TGR block: -3%; Tb PYK inh: -1%

What do the screens show for `COC(=O)c1ccc(/C=C/C(=O)c2ccc(OC)cc2)cc1`?
CHX counter: 25*; Sm TGR block: 4%; LmPK inh: 0%; Tb PYK inh: -4%; Giardia FBPA inh: -2%; Shiga inhibitor: 54
